Test [1] concerns the target Rap guanine nucleotide exchange factor 3 (Homo sapiens) (UniProt O95398). Briefly: Confirmatory qHTS for antagonist of cAMP-regulated guanine nucleotide exchange factor 3 (EPAC1) (AID 1645880). Also: nearly all actives have a fitted effect of over 55% in size. Also: potency is read from the fitted curve at half-maximal effect.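 As to activity, negative = inhibition: plate controls were DMSO only for no effect and full effect of the ATA control for full effect.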 Conditions: EPAC1 Rap1B-BODIPY-GDP exchange, fluorescence; activity, negative = inhibition: at 115 µM (top of the series). Summed up: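 Released BODIPY-GDP fluoresces less than Rap1-bound BODIPY-GDP; the signal is followed at 480/540 nm at 5-min intervals over 30 min, after 5 min at room temperature. Reactions contain 100 nM EPAC1, 250 nM RAP1B-BODIPY-GDP and 50 uM GDP; results are normalized to ATA and DMSO.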
In general terms: qHTS replaces the single test concentration by a dilution series.

The target in test [2] is Rap guanine nucleotide exchange factor 4 (Homo sapiens) (UniProt Q8WZA2). The test is described as follows: Confirmatory qHTS for antagonist of cAMP-regulated guanine nucleotide exchange factor 4 (EPAC2) (AID 1645885). Also: nearly all actives have a fitted effect of over 25% in size. Also: potency is read from the fitted curve at half-maximal effect. As to activity change, negative = inhibition: % is scaled to controls: 0 for no effect and ±100 for the full control effect.
Rap guanine nucleotide exchange factor 4 (Homo sapiens), sequence (Q8WZA2 whole entry, looked up): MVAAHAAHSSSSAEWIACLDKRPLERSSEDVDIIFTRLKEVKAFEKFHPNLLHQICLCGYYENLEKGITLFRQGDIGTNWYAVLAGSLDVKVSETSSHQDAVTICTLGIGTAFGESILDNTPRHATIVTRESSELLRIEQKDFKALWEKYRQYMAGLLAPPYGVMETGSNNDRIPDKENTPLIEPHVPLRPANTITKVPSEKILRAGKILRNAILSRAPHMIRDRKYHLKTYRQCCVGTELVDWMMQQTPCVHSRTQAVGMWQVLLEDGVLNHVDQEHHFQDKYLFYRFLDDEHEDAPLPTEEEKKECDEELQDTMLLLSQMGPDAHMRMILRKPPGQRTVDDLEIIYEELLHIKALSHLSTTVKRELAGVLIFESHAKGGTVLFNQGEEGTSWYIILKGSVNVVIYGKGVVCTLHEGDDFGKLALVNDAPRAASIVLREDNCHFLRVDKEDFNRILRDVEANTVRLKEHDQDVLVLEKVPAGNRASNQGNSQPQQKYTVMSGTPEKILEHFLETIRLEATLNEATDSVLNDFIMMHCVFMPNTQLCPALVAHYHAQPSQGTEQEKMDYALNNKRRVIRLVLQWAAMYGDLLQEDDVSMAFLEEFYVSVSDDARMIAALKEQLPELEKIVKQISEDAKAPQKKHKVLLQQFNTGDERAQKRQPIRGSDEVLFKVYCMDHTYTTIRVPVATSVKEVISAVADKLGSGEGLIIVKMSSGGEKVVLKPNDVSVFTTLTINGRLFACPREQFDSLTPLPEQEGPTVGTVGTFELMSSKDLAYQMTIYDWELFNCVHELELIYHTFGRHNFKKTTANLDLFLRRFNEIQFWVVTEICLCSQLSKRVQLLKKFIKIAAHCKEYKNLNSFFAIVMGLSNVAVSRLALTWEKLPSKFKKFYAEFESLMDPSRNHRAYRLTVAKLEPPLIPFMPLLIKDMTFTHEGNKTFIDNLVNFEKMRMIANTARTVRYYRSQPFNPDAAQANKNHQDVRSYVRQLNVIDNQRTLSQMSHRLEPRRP
Test [3] concerns the target Rap guanine nucleotide exchange factor 3 (Homo sapiens) (UniProt O95398). The test is described as follows: Counterscreen qHTS for antagonist of cAMP-regulated guanine nucleotide exchange factor 3 (EPAC1) (AID 1645888). Also: % of control where 0% means no effect. The gist of the method: (§1)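 Measured: fluorescence of BODIPY-GDP bound to Rap1B, which falls as exchange proceeds. Conditions include 50 uM competing GDP, 5 and 30 min reads, and a later cAMP challenge for antagonist detection.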
Background: Counterscreens check selectivity or assay interference.

Test [4] shares this target. The test is described as follows: Counterscreen qHTS for agonist of cAMP-regulated guanine nucleotide exchange factor 3 (EPAC1) (AID 1645889). Also: nearly all actives have a fitted effect of over 40% in size. Also: potency is read from the fitted curve at half-maximal effect. As to activation: % of control where 0% means no effect. The gist of the method:
as §1

Test [5] has as its target Cytochrome P450 3A4 (Homo sapiens) (UniProt P08684). The test is described as follows: qHTS Assay for Activators of Cytochrome P450 3A4 (AID 885). Also: nearly all actives have a fitted effect of over 65% in size. Summed up:
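CYP3A4 activity: Luciferin-PPXE O-dealkylation, 25uM substrate, 200mM KPO4, RT throughout. Read-out is luciferase luminescence; higher values reflect activation.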

Test [6] can be described thus: AP1 Signaling Pathway (AID 357; active = well fitted curve in either direction with a large enough effect, not every such curve was filed as active; also: % is scaled to controls: 0 for no effect and ±100 for the full control effect). Conditions: ME-180 (cervical carcinoma) AP-1-bla reporter, EGF-induced, beta-lactamase ratio, 5 h; at 7.69 µM (top of the series) unless noted. Summed up:
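ME-180 cells with beta-lactamase reporter under AP-1 response element, stimulated with EC50 EGF; compounds tested in titration series, 5 h at 37 °C. CCF4 substrate added 2.5 h at room temperature; 460/530 nm emission ratio gave %activity and AC50.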

For test [7], the target named is Cytochrome P450 1A2 (Homo sapiens) (UniProt P05177). The test is described as follows: p450-cyp1a2 (AID 410; calls by dose curve; also: potency is read from the fitted curve at half-maximal effect). The gist of the method: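 20nM CYP1A2, 100uM Luciferin-ME (=Km), 100mM KPO4; cpd 10 min RT; +NADPH regen, 60 min RT; stop/detect 20 min; luminescence. Normalized to furafylline 57 uM = full inhibition.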
Cytochrome P450 1A2 (Homo sapiens), sequence (P05177 whole entry, looked up): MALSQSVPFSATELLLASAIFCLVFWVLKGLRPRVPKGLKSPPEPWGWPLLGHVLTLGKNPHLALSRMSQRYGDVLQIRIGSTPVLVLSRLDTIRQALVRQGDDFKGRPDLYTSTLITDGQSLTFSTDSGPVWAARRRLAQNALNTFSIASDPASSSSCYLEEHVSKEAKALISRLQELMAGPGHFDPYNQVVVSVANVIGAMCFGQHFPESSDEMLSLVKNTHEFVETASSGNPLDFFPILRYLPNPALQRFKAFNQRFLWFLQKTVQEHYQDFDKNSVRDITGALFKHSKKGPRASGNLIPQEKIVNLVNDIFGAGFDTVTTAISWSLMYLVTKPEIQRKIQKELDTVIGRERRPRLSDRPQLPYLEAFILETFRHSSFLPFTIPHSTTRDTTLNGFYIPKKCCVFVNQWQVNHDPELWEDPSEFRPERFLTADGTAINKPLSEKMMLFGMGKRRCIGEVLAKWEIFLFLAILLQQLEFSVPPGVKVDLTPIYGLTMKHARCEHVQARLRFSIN
A short description of test [8]: NFAT Signaling Pathway (AID 444; active = well fitted curve in either direction with a large enough effect, not every such curve was filed as active;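 also: carbachol stimulus at about its EC50 of 1 µM final; % is scaled to controls: 0 for no effect and ±100 for the full control effect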). Conditions: Jurkat NFAT-bla M1, carbachol, beta-lactamase ratio, 5 h; at 7.69 µM (top of the series) unless noted. Summed up: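 Jurkat cells carrying an NFAT-driven β-lactamase reporter and co-transfected muscarinic M1 receptor were treated with compound plus carbachol (1 uM final, an EC50 level) for 5 h at 37 °C. CCF4 loading followed for 1 h at RT; 460/530 nm ratio gave %activity.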

Test [9] addresses Glucocorticoid receptor (Homo sapiens) (UniProt P04150). Briefly: GR-EFC Redistribution (AID 451; calls by dose curve; also: potency is read from the fitted curve at half-maximal effect). Conditions: CHO-K1 GR-EFC translocation, beta-gal luminescence, 2 h. The gist of the method: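 CHO-K1 cells stably expressing nuclear-localized β-gal enzyme acceptor and GR fused C-terminally to the enzyme donor fragment; ligand-driven nuclear translocation restores β-gal by complementation. Compounds titrated up to 46 uM final, 2 h at 37 °C; luminescence read.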

Test [10] deals with Mitogen-activated protein kinase 10 (Mus musculus) (UniProt Q61831). Briefly: JNK3 AlphaScreen Assay (AID 530; active = well fitted curve in either direction with a large enough effect, not every such curve was filed as active;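 also: kinase came from lysate of stimulated human HepG2 cells; signal reports phosphorylation of biotinylated GST-cJun 1-79 at Ser73 with 10 µM ATP; % is scaled to controls: 0 for no effect and ±100 for the full control effect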). Summed up:
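Biotinylated GST-cJun(1-79) served as substrate for JNK3 in HepG2 lysates stimulated with IL-1beta and TNF-alpha. ATP was 10 uM final, pH 7.6. Ser73 phosphorylation was quantified by AlphaScreen (680 nm excitation).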

Test [11] concerns the target 3',5'-cyclic-AMP phosphodiesterase 4B (Homo sapiens) (UniProt Q07343). The test is described as follows: qHTS Assay for Inhibitors of PDE-IV (AID 607; active = well fitted activation curve with a large enough effect in the main read-out, with a control signal flat, not every such curve was filed as active; also: % of control where 0% means no effect). Summed up:
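ACTOne HEK293 cells carry a modified cAMP-gated CNG channel and express endogenous PDE4; plated 1000 cells/well, compounds up to 22.9 uM final. Membrane-potential dye fluorescence (ex 535/em 590) was read; parental cells received 10 uM forskolin + 100 uM RO 20-1724.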

The target of test [12] is Guanine nucleotide-binding protein G(i) subunit alpha-1 (Homo sapiens) (UniProt P63096). The test is described as follows: qHTS Assay for Inhibitors of RGS12 GoLoco Motif Activity (Green Fluorophore) (AID 879). Also: potency is read from the fitted curve at half-maximal effect. The gist of the method: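 A drop in FITC polarization marked displacement of the FITC-tagged RGS12 GoLoco peptide (10 nM) from Gαi1 (50 nM). Compounds were incubated 10 min at room temperature in Tris pH 7.5 buffer containing 150 mM NaCl, 0.1 mM GDP and 0.05% NP40; unlabeled peptide titration served as control.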
Guanine nucleotide-binding protein G(i) subunit alpha-1 (Homo sapiens), sequence (P63096 whole entry, looked up): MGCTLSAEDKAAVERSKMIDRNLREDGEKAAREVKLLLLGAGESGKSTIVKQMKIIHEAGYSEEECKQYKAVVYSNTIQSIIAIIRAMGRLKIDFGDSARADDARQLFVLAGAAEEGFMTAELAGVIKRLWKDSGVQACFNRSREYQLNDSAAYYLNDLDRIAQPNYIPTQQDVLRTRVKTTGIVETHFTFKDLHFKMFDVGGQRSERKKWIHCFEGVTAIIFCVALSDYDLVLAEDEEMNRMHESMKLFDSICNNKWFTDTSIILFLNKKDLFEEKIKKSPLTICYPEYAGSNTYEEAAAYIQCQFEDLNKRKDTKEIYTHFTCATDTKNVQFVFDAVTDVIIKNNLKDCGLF

A short description of test [13]: qHTS Assay for Identification of Small Molecule Antagonists for Thrombopoietin (TPO) Signaling Pathway (AID 918). Also: potency is read from the fitted curve at half-maximal effect; nearly all actives have a fitted effect of over 60% in size. Conditions: TPO-dependent cell signaling reporter, antagonist mode. The gist of the method:
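Luminescence read-out: GPIIb-promoter luciferase in Ba/F3 cells carrying human TPO receptor. Compounds added with 26 pM TPO (EC50), 24 hrs, 37 C, 5% CO2; cells deprived of IL-3 overnight beforehand. Inhibition of signal scored.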

Test [14] deals with Pyruvate kinase (Leishmania mexicana) (UniProt Q27686). The test is described as follows: qHTS Validation Assay for Inhibitors of Leishmania Mexicana Pyruvate Kinase (AID 945).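 Also: 0% = DMSO only neutral control wells.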 Summed up: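 Read-out: luminescence from PKLight stop/detection reagent, data normalized to DMSO. Reaction: 0.2 nM E451W LmPYK, 0.5 mM PEP, 0.1 mM ADP, pH 7.2, 1 h room temperature.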
In test [15] the target is Pyruvate kinase PKM (Homo sapiens) (UniProt P14618). Briefly: qHTS Assay for Activators of Human Muscle Pyruvate Kinase (AID 954; active = well fitted curve in the direction sought with a large enough effect, not every such curve was filed as active;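 also: 0% = uninhibited enzyme and -100% = no enzyme or full thiadiazolimine inhibition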). Summed up:
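A coupled luminescent readout tracked ATP made from ADP by purified PKM2. Final conditions included 0.1 nM enzyme, PEP and ADP at 0.5 and 0.1 mM, pH 7.2 imidazole buffer with BSA, and a one-hour room-temperature reaction.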

The target of test [16] is Alpha-galactosidase A (Homo sapiens) (UniProt P06280). Briefly: Counterscreen for Glucocerebrosidase Inhibitors: qHTS Assay for Human alpha-Galactosidase at pH 4.5 (AID 992). Also: 0% is about no effect. The gist of the method: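 Citrate buffer pH 4.5, Tween-20 0.005%. Enzyme 2 nM, substrate 80 uM, 20 min RT. Stop pH 10. Fluorescence Ex 365/Em 440. AC50 by Hill fit.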
Alpha-galactosidase A (Homo sapiens), sequence (P06280 whole entry, looked up): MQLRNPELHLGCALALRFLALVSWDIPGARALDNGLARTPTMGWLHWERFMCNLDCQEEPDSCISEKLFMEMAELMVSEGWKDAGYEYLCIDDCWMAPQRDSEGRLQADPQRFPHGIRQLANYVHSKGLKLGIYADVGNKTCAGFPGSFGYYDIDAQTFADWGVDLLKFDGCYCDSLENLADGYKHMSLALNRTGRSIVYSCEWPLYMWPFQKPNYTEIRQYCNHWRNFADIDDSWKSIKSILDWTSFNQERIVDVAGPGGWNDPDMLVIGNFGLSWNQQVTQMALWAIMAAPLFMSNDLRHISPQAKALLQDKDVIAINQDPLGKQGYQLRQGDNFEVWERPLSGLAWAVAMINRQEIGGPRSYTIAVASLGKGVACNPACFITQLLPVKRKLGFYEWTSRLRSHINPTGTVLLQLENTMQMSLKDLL
Test [17] deals with alpha-glucosidase (Oryza sativa, rice) (UniProt Q653V4). Briefly: Counterscreen for Glucocerebrosidase Inhibitors: qHTS Assay for Rice alpha-Glucosidase at pH 5.0 (AID 997).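 Also: 0% = full activity with enzyme and -100% = basal without enzyme.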 Summed up: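 Endpoint fluorogenic assay at pH 5.0: compounds (0.7 nM to 77 uM) titrated against 4 nM rice enzyme and 400 uM 4-MU-alpha-glucoside for 20 min at room temperature; NaOH/glycine stop, read ex 365/em 440 nm, Hill-fitted AC50.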

Test [18] addresses Tumor susceptibility gene 101 protein (Homo sapiens) (UniProt Q99816). Briefly: qHTS Assay for Iinhibitors of HIV-1 Budding by Blocking the Interaction of PTAP/TSG101: Hit Validation (AID 651600). Also: nearly all actives have a fitted effect of over 70% in size. Also: potency is read from the fitted curve at half-maximal effect. The gist of the method: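 FITC-PTAP peptide (50 nM final) binding to Tsg101 binding domain (10 uM final) was measured by polarization after 20 min at r.t. with compounds, in 10 mM HEPES pH 7.5 buffer with 0.15 M NaCl and 0.01% Tween 20.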

Values without a mark were called inactive. Results filed as inconclusive are left out. The source made the active and inactive calls. Unless noted, calls follow the shape of the dose curve; as a rule, active = well fitted curve in the direction sought with a large enough effect; inconclusive = small, poorly fitted or top-dose-only effect, or another doubt; inactive = no such curve, though single readings can be large; an effect the other way counts as inactive or inconclusive. Some results are limits rather than exact numbers.

Rap guanine nucleotide exchange factor 3 (Homo sapiens), sequence (O95398 whole entry, looked up): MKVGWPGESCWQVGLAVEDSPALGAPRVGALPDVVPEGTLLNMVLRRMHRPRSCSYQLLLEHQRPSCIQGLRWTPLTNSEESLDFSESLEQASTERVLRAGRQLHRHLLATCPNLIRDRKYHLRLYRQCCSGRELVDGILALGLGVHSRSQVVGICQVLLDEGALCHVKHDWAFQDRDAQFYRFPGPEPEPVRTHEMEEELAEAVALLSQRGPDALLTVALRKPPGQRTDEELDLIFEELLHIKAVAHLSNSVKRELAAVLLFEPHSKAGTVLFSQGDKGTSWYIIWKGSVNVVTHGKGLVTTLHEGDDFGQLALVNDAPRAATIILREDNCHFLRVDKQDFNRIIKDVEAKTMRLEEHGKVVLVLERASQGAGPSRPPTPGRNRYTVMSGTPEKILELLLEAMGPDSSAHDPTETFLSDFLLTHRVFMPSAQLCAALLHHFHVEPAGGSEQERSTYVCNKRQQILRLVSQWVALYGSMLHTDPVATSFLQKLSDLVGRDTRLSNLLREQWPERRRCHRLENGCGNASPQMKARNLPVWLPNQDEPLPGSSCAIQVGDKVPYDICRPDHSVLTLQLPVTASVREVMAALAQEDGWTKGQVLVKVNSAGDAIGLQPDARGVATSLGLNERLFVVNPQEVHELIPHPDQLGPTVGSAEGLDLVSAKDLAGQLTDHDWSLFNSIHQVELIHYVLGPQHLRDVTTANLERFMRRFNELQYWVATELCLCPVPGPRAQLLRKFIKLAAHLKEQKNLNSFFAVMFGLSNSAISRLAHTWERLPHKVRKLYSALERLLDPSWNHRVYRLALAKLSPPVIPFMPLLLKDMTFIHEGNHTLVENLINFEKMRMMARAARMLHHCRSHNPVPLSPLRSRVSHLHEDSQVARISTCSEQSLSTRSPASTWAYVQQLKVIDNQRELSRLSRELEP
Tumor susceptibility gene 101 protein (Homo sapiens), sequence (Q99816 whole entry, looked up, the tested form may be a part): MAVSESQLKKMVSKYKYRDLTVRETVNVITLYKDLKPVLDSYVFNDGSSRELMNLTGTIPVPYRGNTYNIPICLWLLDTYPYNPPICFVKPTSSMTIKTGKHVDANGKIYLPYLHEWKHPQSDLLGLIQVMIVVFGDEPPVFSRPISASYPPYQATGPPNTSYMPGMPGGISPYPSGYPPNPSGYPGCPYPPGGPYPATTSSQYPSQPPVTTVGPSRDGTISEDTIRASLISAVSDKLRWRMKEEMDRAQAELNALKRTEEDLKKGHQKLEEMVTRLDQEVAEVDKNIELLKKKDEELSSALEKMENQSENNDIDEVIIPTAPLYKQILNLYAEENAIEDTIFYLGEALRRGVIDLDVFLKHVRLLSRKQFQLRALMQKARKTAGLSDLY
Pyruvate kinase PKM (Homo sapiens), sequence (P14618 whole entry, looked up): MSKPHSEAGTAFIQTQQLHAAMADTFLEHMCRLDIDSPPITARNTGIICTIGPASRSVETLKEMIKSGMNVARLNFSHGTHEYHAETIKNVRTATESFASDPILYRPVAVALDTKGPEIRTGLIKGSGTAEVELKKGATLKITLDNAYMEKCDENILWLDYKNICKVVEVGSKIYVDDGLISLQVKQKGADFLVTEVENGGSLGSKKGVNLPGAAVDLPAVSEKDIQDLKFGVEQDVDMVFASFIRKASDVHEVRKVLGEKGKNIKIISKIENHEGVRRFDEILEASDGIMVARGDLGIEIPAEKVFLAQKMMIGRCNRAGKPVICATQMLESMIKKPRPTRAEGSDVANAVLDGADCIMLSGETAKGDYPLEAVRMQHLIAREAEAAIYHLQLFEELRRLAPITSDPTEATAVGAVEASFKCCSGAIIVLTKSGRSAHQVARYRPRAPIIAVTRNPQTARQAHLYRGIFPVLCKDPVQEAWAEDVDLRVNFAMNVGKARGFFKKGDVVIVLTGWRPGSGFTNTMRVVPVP
Glucocorticoid receptor (Homo sapiens), sequence (P04150 whole entry, looked up, the tested form may be a part): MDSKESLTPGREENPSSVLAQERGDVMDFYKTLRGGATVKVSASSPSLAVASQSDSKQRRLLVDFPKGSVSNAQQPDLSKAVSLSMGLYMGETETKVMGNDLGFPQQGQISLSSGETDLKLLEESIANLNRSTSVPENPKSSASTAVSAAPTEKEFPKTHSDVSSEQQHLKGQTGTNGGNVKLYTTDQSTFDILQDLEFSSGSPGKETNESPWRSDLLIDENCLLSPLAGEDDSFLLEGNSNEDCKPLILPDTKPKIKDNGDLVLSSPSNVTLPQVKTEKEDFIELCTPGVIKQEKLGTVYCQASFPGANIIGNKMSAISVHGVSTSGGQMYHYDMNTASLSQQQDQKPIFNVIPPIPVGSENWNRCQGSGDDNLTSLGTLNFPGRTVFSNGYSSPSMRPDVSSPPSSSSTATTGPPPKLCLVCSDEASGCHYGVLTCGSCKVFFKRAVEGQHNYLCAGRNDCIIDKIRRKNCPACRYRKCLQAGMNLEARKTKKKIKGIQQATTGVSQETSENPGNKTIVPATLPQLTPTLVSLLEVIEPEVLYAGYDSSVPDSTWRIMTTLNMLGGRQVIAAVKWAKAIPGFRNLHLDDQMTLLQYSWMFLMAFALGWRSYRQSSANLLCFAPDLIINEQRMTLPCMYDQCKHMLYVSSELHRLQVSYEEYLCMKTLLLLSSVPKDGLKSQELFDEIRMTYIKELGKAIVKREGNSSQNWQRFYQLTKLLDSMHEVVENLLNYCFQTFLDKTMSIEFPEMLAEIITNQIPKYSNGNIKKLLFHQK

Regarding `CC[n+]1ccc(/C=C/c2c[nH]c3ccccc23)cc1`, the Potency entry in [1], in test [2] and in [3] was “inactive” in each case. Also, in test [4], the Potency is 44.7 µM (active).
Take `COc1ccccc1N1CCN(C(=O)c2ccc(S(=O)(=O)N3CCCC3)cc2)CC1`: the Potency entry in test [1], in test [2], in test [3] and in test [4] was “inactive” throughout.
Take `COC(=O)c1sc(S(=O)(=O)N2CCCCC2C)c(C(=O)OC)c1C` (stereo not given): the Potency result in test [1], in test [3] and in test [4] was “inactive” each time. Moreover, the Potency in test [2] is 53.6 µM (active).
Regarding `Cn1c(N)c(C(=O)COC(=O)c2cc(-c3ccco3)nc3ccccc23)c(=O)n(C)c1=O`, in test [5], the call was inactive. Besides, in test [1], the Potency was 47.8 µM (active). For the same compound, the Potency entry in test [2], in [3] and in test [4] was “inactive” in each case.
In the case of `CC(=O)[C@@]1(O)Cc2c(O)c3c(c(O)c2[C@H](O[C@H]2C[C@H](N)[C@H](O)[C@H](C)O2)C1)C(=O)c1ccccc1C3=O`, the activity change, negative = inhibition in test [6] is -110% [at 38 µM] (active); in [8], -116% [at 38 µM] (active); in test [3], 128% [at 30.8 µM]. In addition, the Potency was 20 µM (active) in test [7]; > 46 µM in test [9]; 0.02 µM (active) in test [12]; 0.0251 µM (active) in test [13]; 12.6 µM (active) in test [4]. Besides, the Potency result in test [10], in test [11], in test [1] and in [2] was “inactive” each time. For the same compound, the call in test [14], in test [15], in test [16] and in test [17] was inactive.
For the compound `COc1ccc(NC(=O)NS(=O)(=O)c2ccc(C)cc2)cn1`, the Potency entry in test [1], in test [2] and in [3] was “inactive” in each case. In addition, in test [4], the Potency is 63.1 µM (active).
In the case of `Cc1ccc(S(=O)(=O)/N=C2\C=C(NS(=O)(=O)c3ccccc3)C(=O)c3ccccc32)cc1`, the Potency in test [1] is 26.9 µM (active); in test [2], 16.9 µM (active). Moreover, the Potency entry in test [3] and in test [4] was “inactive” in each case.
Take `COC(=O)c1ccc(Cn2nc(-c3cc(C)ccc3C)ccc2=O)cc1`: the Potency result in test [1], in test [2], in test [3] and in test [4] was “inactive” throughout.
Take `Nc1ccc2nc3c(=O)n(C4CCCCC4)c(=O)[nH]c3nc2c1`: the values for the Potency in test [18] and in [4] were 6.51 µM (active) and 22.4 µM (active), respectively. Besides, the Potency entry in [1], in test [2] and in test [3] was “inactive” each time.
`CCN(CC)c1ccc(/C=C/C(=O)c2ccc(Br)cc2)cc1`: the Potency result in test [18], in test [1] and in test [2] was “inactive” throughout. Further, the activity change, negative = inhibition in test [3] is 192% [at 30.8 µM]. In test [4], the Potency is 14.1 µM (active).
